A number with no mark means an inactive call. Inconclusive results are not listed. Where a call stands in place of a potency, no number is given. Calls of active or inactive are those of the source. Unless noted, the call rests on the fitted dose curve; in most records, active means well fitted curve in the direction sought with a large enough effect; inconclusive means small, poorly fitted or top-dose-only effect, or another doubt; inactive means no such curve, though single readings can be large; an effect the other way counts as inactive or inconclusive. Bridge positions count the residues as written; N and C are the ends. Square brackets hold non-standard residues; d marks the D form. Peptide text beside a SMILES is read from it. * marks the point of attachment. Ileψ(thiazoline)Cys = CC[C@H](C)[C@H](N)C1=N[C@H](C(=O)*)CS1; d(aIle) = CC[C@H](C)[C@@H](N)C(=O)O; dOrn = NCCC[C@@H](N)C(=O)O
Columns and labels:
[1] = target: Cytochrome P450 3A4 (Homo sapiens) (UniProt P08684); test: qHTS Assay for Inhibitors and Substrates of Cytochrome P450 3A4 (AID 884); further: nearly all actives have a fitted effect of over 50% in size; further: potency means the concentration at half of the fitted maximal effect
Cytochrome P450 3A4 (Homo sapiens), sequence (P08684 whole entry, looked up): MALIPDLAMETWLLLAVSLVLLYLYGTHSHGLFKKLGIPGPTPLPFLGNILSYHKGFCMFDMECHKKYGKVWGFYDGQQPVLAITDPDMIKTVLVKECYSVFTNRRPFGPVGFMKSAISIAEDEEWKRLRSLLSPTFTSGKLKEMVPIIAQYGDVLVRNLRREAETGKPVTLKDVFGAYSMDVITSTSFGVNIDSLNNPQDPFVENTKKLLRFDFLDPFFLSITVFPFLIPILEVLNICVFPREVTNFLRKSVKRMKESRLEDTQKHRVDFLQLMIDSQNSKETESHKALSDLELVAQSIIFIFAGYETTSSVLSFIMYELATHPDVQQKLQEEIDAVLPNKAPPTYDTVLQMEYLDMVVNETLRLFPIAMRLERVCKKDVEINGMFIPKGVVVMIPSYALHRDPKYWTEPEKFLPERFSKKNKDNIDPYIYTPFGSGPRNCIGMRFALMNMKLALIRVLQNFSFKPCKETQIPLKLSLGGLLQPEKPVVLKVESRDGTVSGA
In short: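 Luminescent readout of luciferin produced by CYP3A4 (20 nM) dealkylation of Luciferin-PPXE, 25 uM (its KM). NADPH-driven reaction ran 60 min at RT after 10 min compound preincubation; data scaled to 57 uM ketoconazole as 100% inhibition.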

[2] = target: Cytochrome P450 3A4 (Homo sapiens) (UniProt P08684); test: qHTS Assay for Activators of Cytochrome P450 3A4 (AID 885); further: nearly all actives have a fitted effect of over 65% in size; further: potency means the concentration at half of the fitted maximal effect
In short: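 Luminescent readout of luciferin formed from 25 uM Luciferin-PPXE (KM level) by 20 nM CYP3A4 in 200 mM KPO4, with 60 min NADPH-driven reaction at room temperature after 10 min compound exposure. Ketoconazole (57 uM) defined 100% inhibition.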

[3] = target: ATP-dependent 6-phosphofructokinase (Trypanosoma brucei brucei) (UniProt O15648); test: qHTS Assay to Find Inhibitors of T. brucei phosphofructokinase: hit validation (AID 492961);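 further: luminescence reports ADP formed as PFK phosphorylates fructose-6-phosphate with ATP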
ATP-dependent 6-phosphofructokinase (Trypanosoma brucei brucei), sequence (O15648 whole entry, looked up): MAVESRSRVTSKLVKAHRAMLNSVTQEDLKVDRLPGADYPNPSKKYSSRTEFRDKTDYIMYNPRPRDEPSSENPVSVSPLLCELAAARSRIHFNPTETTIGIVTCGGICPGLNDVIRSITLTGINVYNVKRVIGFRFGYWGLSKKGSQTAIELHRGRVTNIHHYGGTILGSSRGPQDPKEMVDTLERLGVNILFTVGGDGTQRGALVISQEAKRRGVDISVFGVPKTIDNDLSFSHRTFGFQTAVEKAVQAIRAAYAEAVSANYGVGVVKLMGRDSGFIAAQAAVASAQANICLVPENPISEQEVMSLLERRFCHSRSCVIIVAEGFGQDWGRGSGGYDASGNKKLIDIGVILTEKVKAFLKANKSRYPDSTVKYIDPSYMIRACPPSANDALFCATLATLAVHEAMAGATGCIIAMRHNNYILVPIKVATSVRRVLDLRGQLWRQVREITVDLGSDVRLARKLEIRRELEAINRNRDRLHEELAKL
In short: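 PFK 1.25 nM, F6P 0.5 mM, ATP 0.1 mM, MgCl2 5 mM, 0.1 M TEA pH 8.0, Tween20 0.01%, BSA 0.1%; 45 min RT. ADP-Glo two-step detection, luminescence. qHTS titration; curve fitting with curve-class categorization.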

[4] = S16 Schwann cell PMP22 intronic element firefly luciferase assay (AID 624032); further: nearly all actives have a fitted effect of over 30% in size
In short: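 Rat S16 Schwann cells stably carrying a PMP22 intronic element-driven Fluc reporter were seeded overnight, then exposed to compounds for 24 h at 37 °C. Luminescence was normalized to PTC124 (positive control) and DMSO (0% activity).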

7G8 = test: qHTS profiling for inhibitors of Plasmodium falciparum proliferation (AID 504749); further: nearly all actives have a fitted effect of over 60% in size; further: potency means the concentration at half of the fitted maximal effect; details: P. falciparum in erythrocytes, SYBR Green DNA, 72 h; series mostly up to 12.8 µM
In short: (§1)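 Fluorescence of SYBR Green-bound parasite DNA, read at 485/535 nm, served as the growth measure. Infected erythrocytes were cultured with compound 72 h; artemisinin (0.29 uM) and DMSO wells defined the normalization range.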

AA1029 = test: as above; details: P. falciparum in erythrocytes, SYBR Green DNA, 72 h; series mostly up to 12.8 µM
In short: as §1

CP194 = test: as above; details: P. falciparum in erythrocytes, SYBR Green DNA, 72 h; series mostly up to 12.8 µM
In short: as §1

CP203 = test: as above; details: P. falciparum in erythrocytes, SYBR Green DNA, 72 h; series mostly up to 12.8 µM
In short: as §1

CP211 = test: as above; details: P. falciparum in erythrocytes, SYBR Green DNA, 72 h; series mostly up to 12.8 µM
In short: as §1

CP215 = test: as above; details: P. falciparum in erythrocytes, SYBR Green DNA, 72 h; series mostly up to 12.8 µM
In short: as §1

CP265 = test: as above; details: P. falciparum in erythrocytes, SYBR Green DNA, 72 h; series mostly up to 12.8 µM
In short: as §1

CP291 = test: as above; details: P. falciparum in erythrocytes, SYBR Green DNA, 72 h; series mostly up to 12.8 µM
In short: as §1

CP335 = test: as above; details: P. falciparum in erythrocytes, SYBR Green DNA, 72 h; series mostly up to 12.8 µM
In short: as §1

DIV30 = test: as above; details: P. falciparum in erythrocytes, SYBR Green DNA, 72 h; series mostly up to 12.8 µM
In short: as §1

P93_24 = test: as above; details: P. falciparum in erythrocytes, SYBR Green DNA, 72 h; series mostly up to 12.8 µM
In short: as §1

P94_40 = test: as above; details: P. falciparum in erythrocytes, SYBR Green DNA, 72 h; series mostly up to 12.8 µM
In short: as §1

PC26 = test: as above; details: P. falciparum in erythrocytes, SYBR Green DNA, 72 h; series mostly up to 12.8 µM
In short: as §1

[5] = target: Cytochrome P450 2C9 (Homo sapiens) (UniProt P11712); test: qHTS Assay for Inhibitors and Substrates of Cytochrome P450 2C9 (AID 883); further: nearly all actives have a fitted effect of over 60% in size; further: potency means the concentration at half of the fitted maximal effect
Cytochrome P450 2C9 (Homo sapiens), sequence (P11712 whole entry, looked up): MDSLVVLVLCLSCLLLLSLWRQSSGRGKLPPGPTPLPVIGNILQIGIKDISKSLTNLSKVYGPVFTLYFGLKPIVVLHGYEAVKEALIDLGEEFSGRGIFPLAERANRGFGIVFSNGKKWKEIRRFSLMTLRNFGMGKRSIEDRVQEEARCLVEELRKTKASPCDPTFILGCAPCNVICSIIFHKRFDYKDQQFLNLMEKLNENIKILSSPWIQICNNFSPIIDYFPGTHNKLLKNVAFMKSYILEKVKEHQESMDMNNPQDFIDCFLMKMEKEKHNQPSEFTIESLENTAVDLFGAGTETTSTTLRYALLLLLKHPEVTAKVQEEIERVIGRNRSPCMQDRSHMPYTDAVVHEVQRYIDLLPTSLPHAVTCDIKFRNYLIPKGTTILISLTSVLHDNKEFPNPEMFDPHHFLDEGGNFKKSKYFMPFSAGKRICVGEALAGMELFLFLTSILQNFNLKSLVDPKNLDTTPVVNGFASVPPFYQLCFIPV
In short: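 Human CYP2C9 (10nM) hydroxylated Luciferin-H (100uM, at its KM) to luciferin in 25mM KPO4. Compound was preincubated 10 min at 37C, then NADPH regeneration started a 60 min reaction at 37C. Luminescence was read after detection reagent, normalized to 57uM sulphaphenazole.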

[6] = target: Cytochrome P450 2D6 (Homo sapiens) (UniProt P10635); test: qHTS Assay for Inhibitors and Substrates of Cytochrome P450 2D6 (AID 891); further: potency means the concentration at half of the fitted maximal effect; nearly all actives have a fitted effect of over 60% in size
Cytochrome P450 2D6 (Homo sapiens), sequence (P10635 whole entry, looked up): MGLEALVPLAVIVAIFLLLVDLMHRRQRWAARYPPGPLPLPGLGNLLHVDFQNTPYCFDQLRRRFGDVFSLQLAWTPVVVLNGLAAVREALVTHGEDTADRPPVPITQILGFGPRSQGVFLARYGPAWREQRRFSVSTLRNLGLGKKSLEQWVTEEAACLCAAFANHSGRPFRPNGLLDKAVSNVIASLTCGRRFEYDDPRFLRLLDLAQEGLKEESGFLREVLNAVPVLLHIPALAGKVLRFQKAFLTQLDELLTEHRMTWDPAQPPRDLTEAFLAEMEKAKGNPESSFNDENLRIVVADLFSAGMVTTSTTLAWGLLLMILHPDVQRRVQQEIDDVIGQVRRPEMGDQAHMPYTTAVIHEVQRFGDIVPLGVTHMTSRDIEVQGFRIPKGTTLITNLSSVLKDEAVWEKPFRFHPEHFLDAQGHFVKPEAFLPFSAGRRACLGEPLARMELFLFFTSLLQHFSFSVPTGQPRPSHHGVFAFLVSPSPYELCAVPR
In short: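 Luminescent read-out of luciferin formed by 5 nM human CYP2D6 demethylating 30 uM Luciferin-ME EGE (Km level) over 60 min at room temperature after NADPH regeneration addition. Data normalized to full inhibition by 1.43 uM quinidine.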

[7] = qHTS Assay for Identification of Small Molecule Agonists for Hypoxia Response Element Signaling Pathway (AID 914; active means well fitted activation curve with a large enough effect in the signal ratio, with a control signal flat, not every such curve was filed as active; the % refers to the signal ratio); details: ME-180 (cervical carcinoma) HRE-bla reporter, beta-lactamase ratio, CoCl2, 17 h; activation: stronger effect = higher value
In short: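 A beta-lactamase reporter under hypoxia response element control in ME-180 cells served as the system. Compound titrations plus EC50 CoCl2 ran 17 h at 37 degrees Celsius; AC50 values were fitted from %Activity.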

## CC(=O)OCC(=O)[C@@]1(OC(C)=O)[C@H](C)C[C@H]2[C@@H]3C[C@H](F)C4=CC(=O)C=C[C@@]4(C)[C@]3(F)[C@H](O)C[C@@]21C
[1]
  Potency: inactive
[2]
  Potency: 6.31 µM (active)

## c1ccc2c(c1)CCC[C@@H]2C1=NCCN1
[3]
  outcome: inactive
[4]
  Potency: inactive
7G8
  Potency: inactive
AA1029
  Potency: inactive
CP194
  Potency: inactive
CP203
  Potency: inactive
CP211
  Potency: inactive
CP215
  Potency: inactive
CP265
  Potency: inactive
CP291
  Potency: inactive
CP335
  Potency: inactive
DIV30
  Potency: inactive
P93_24
  Potency: inactive
P94_40
  Potency: inactive
PC26
  Potency: inactive

## C[C@@H](C(=O)O)c1ccc(N2Cc3ccccc3C2=O)cc1
[5]
  Potency: inactive
[1]
  Potency: inactive

## CCN[C@@H]1C[C@H](N)[C@H](O[C@H]2OC(CN)=CC[C@H]2N)[C@@H](O)[C@H]1O[C@H]1OC[C@@](C)(O)[C@@H](NC)[C@@H]1O
[3]
  outcome: inactive
7G8
  Potency: inactive
AA1029
  Potency: inactive
CP194
  Potency: inactive
CP203
  Potency: inactive
CP211
  Potency: inactive
CP215
  Potency: inactive
CP265
  Potency: inactive
CP291
  Potency: inactive
CP335
  Potency: inactive
DIV30
  Potency: inactive
P93_24
  Potency: inactive
P94_40
  Potency: inactive
PC26
  Potency: inactive

## CC#C[C@@]1(O)CC[C@H]2[C@@H]3CCC4=CC(=O)CCC4=C3[C@H](c3ccc(N(C)C)cc3)C[C@]21C
[5]
  Potency: 3.98 µM (active)

## COc1ccc([C@@H]2CC(=O)c3c(O)cc(O)cc3O2)cc1O
[1]
  Potency: 15.8 µM (active)

## Cc1cccc(CN2CCN([C@@H](c3ccccc3)c3ccc(Cl)cc3)CC2)c1
[6]
  Potency: 3.16 µM (active)

## C[C@H](NCCC(c1ccccc1)c1ccccc1)c1ccccc1
[6]
  Potency: 0.158 µM (active)

## CC[C@H](C)[C@H](N)C1=N[C@H](C(=O)N[C@@H](CC(C)C)C(=O)N[C@@H](CCC(=O)O)C(=O)N[C@@H](C(=O)N[C@H]2CCCCNC(=O)[C@@H](CC(N)=O)NC(=O)[C@@H](CC(=O)O)NC(=O)[C@@H](Cc3cnc[nH]3)NC(=O)[C@@H](Cc3ccccc3)NC(=O)[C@@H]([C@@H](C)CC)NC(=O)[C@@H](CCCN)NC2=O)[C@@H](C)CC)CS1 ({Ileψ(thiazoline)Cys}-LE[d(aIle)]K[dOrn][d(aIle)][dF][dH][dD][dN]; lactam 4-C)
[7]
  activation: -5.24%

## CC[C@@H]1OC(=O)[C@H](C)[C@H](O[C@@H]2C[C@](C)(OC)[C@H](O)[C@H](C)O2)[C@H](C)[C@H](O[C@@H]2O[C@@H](C)C[C@@H](N(C)C)[C@@H]2O)[C@](C)(O)C[C@H](C)C(=O)[C@H](C)[C@H](O)[C@]1(C)O
[2]
  Potency: inactive

## Clc1ccc([C@H](Cn2ccnc2)OCc2csc3c(Cl)cccc23)c(Cl)c1
[5]
  Potency: 0.316 µM (active)
[2]
  Potency: inactive
[6]
  Potency: 5.01 µM (active)
7G8
  Potency: 1.41 µM (active)
CP203
  Potency: 5.73 µM (active)
DIV30
  Potency: 5.1 µM (active)
P93_24
  Potency: 2 µM (active)
P94_40
  Potency: 3.55 µM (active)
PC26
  Potency: 6.42 µM (active)

## CCOC(=O)Oc1c(OC)cc(C(=O)O[C@H]2C[C@H]3CN4CCc5c([nH]c6cc(OC)ccc56)[C@@H]4C[C@H]3[C@@H](C(=O)OC)[C@@H]2OC)cc1OC
[3]
  outcome: inactive
7G8
  Potency: 2.51 µM (active)
DIV30
  Potency: 7.21 µM (active)
P93_24
  Potency: 3.98 µM (active)
PC26
  Potency: 5.73 µM (active)

## CN1CCN([C@@H](c2ccccc2)c2ccc(Cl)cc2)CC1
[6]
  Potency: 2 µM (active)
[3]
  outcome: inactive
[4]
  Potency: inactive
7G8
  Potency: 3.16 µM (active)
CP211
  Potency: inactive

## CN(C)CCn1nnnc1SCC1=C(C(=O)O)N2C(=O)[C@@H](NC(=O)Cc3csc(N)n3)[C@@H]2SC1
[3]
  outcome: inactive
[4]
  Potency: inactive
7G8
  Potency: 3.55 µM (active)
AA1029
  Potency: inactive
CP194
  Potency: inactive
CP203
  Potency: inactive
CP211
  Potency: inactive
CP215
  Potency: inactive
CP291
  Potency: inactive

Reference: PubChem BioAssay (NCATS)
